Data reported in PubChem BioAssay AID1159580 (chemical genetic matrix, 2015).
Several values for one entry are separate records, joined by “and”; a condition that tells them apart may be missing. Equal values may be shown once. The whole screen tested about 5,500 compounds, of which about 2,000 (36%) were called active. Roughly 18% stayed inconclusive and do not appear here. Rule as the data show it: active = normalized growth mostly below about 0.91 (no sharp cut-off); inconclusive = no clear call, values can overlap the other calls; inactive = mostly above about 0.92. This is one part of the list.

Test: chemical genetic growth profiling, strain panel (AID 1159580);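 also: tested at 20 µM; growth read once vehicle control cultures reached saturation at 30 °C; 1 = growth at the plate median or of vehicle wells; lower values mean less growth of the strain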
Conditions: S. cerevisiae deletion strains, growth OD

For C=C(C)[C@H]1CC=C(C(=O)O)CC1, the normalized growth (locus YAL013W, strain DEP1, stronger effect = lower value) was 1.01 (inactive), the normalized growth (locus YAL021C, strain ccr4, stronger effect = lower value) was 0.968 (inactive) and the normalized growth (locus YAL026C, strain drs2, stronger effect = lower value) was 0.958 (inactive). For the same molecule, the normalized growth (locus YAL030W, strain snc1, stronger effect = lower value) was 0.985 (inactive), the normalized growth (locus YBL061C, strain skt5, stronger effect = lower value) was 0.986 (inactive) and the normalized growth (locus YBR009C, strain hhf1, stronger effect = lower value) was 0.939 (inactive). For the same molecule, the normalized growth (locus YBR021W, strain FUR4, stronger effect = lower value) was 0.82 (active), the normalized growth (locus YBR023C, strain chs3, stronger effect = lower value) was 0.985 (inactive) and the normalized growth (locus YBR171W, strain sec66, stronger effect = lower value) was 0.961 (inactive). The normalized growth (locus YBR229C, strain ROT2, stronger effect = lower value) was 1.01 (inactive), the normalized growth (locus YBR231C, strain swc5, stronger effect = lower value) was 0.939 (inactive) and the normalized growth (locus YBR279W, strain paf1, stronger effect = lower value) was 0.972 (inactive). The normalized growth (locus YCL011C, strain gbp2, stronger effect = lower value) was 0.973 (inactive), the normalized growth (locus YCL016C, strain dcc1, stronger effect = lower value) was 0.979 (inactive) and the normalized growth (locus YCL029C, strain bik1, stronger effect = lower value) was 0.938 (inactive). The normalized growth (locus YCL061C, strain MRC1, stronger effect = lower value) was 0.944 (inactive), the normalized growth (locus YCL069W, strain vba3, stronger effect = lower value) was 0.984 (inactive) and the normalized growth (locus YCR088W, strain abp1, stronger effect = lower value) was 0.994 (inactive). The normalized growth (locus YDL005C, strain med2, stronger effect = lower value) was 0.97 (inactive), the normalized growth (locus YDL035C, strain GPR1, stronger effect = lower value) was 0.926 (inactive) and the normalized growth (locus YDL040C, strain nat1, stronger effect = lower value) was 0.995 (inactive). For the same molecule, the normalized growth (locus YDL074C, strain BRE1, stronger effect = lower value) was 0.945 (inactive), the normalized growth (locus YDL101C, strain DUN1, stronger effect = lower value) was 0.976 (inactive) and the normalized growth (locus YDL134C, strain PPH21, stronger effect = lower value) was 0.944 (inactive). For the same molecule, the normalized growth (locus YDL185W, strain tfp1, stronger effect = lower value) was 0.871 (active), the normalized growth (locus YDL192W, strain arf1, stronger effect = lower value) was 0.957 (inactive) and the normalized growth (locus YDR001C, strain nth1, stronger effect = lower value) was 0.986 (inactive). For the same molecule, the normalized growth (locus YDR069C, strain doa4, stronger effect = lower value) was 0.999 (inactive), the normalized growth (locus YDR101C, strain arx1, stronger effect = lower value) was 0.926 (inactive) and the normalized growth (locus YDR137W, strain rgp1, stronger effect = lower value) was 1.04 (inactive). The normalized growth (locus YDR159W, strain sac3, stronger effect = lower value) was 0.94 (inactive), the normalized growth (locus YDR162C, strain NBP2, stronger effect = lower value) was 0.989 (inactive) and the normalized growth (locus YDR195W, strain ref2) was 0.844 (active). For the same molecule, the normalized growth (locus YDR297W, strain sur2, stronger effect = lower value) was 0.971 (inactive), the normalized growth (locus YDR318W, strain mcm21, stronger effect = lower value) was 0.938 (inactive) and the normalized growth (locus YDR334W, strain swr1, stronger effect = lower value) was 0.971 (inactive). The normalized growth (locus YDR335W, strain msn5, stronger effect = lower value) was 0.975 (inactive), the normalized growth (locus YDR388W, stronger effect = lower value) was 0.952 (inactive) and the normalized growth (locus YDR392W, strain spt3, stronger effect = lower value) was 0.934 (inactive). The normalized growth (locus YDR502C, strain sam2, stronger effect = lower value) was 0.926 (inactive), the normalized growth (locus YEL003W, strain gim4, stronger effect = lower value) was 0.943 (inactive) and the normalized growth (locus YEL037C, strain rad23, stronger effect = lower value) was 0.988 (inactive). The normalized growth (locus YEL061C, strain CIN8 (second series), stronger effect = lower value) was 0.991 (inactive), the normalized growth (locus YEL061C, strain CIN8, stronger effect = lower value) was 1 (inactive) and the normalized growth (locus YER015W, strain faa2, stronger effect = lower value) was 0.98 (inactive). For the same molecule, the normalized growth (locus YER016W, strain bim1, stronger effect = lower value) was 0.992 (inactive), the normalized growth (locus YER110C, stronger effect = lower value) was 0.925 (inactive) and the normalized growth (locus YER111C, strain swi4, stronger effect = lower value) was 0.98 (inactive). For the same molecule, the normalized growth (locus YER155C, strain BEM2 (second series), stronger effect = lower value) was 1 (inactive), the normalized growth (locus YER155C, strain BEM2, stronger effect = lower value) was 0.947 (inactive) and the normalized growth (locus YER167W, strain BCK2, stronger effect = lower value) was 0.978 (inactive). The normalized growth (locus YFR010W, strain ubp6, stronger effect = lower value) was 0.978 (inactive), the normalized growth (locus YGL078C, strain dbp3, stronger effect = lower value) was 0.804 (active) and the normalized growth (locus YGL086W, strain mad1, stronger effect = lower value) was 0.965 (inactive). For the same molecule, the normalized growth (locus YGL167C, strain pmr1, stronger effect = lower value) was 0.978 (inactive), the normalized growth (locus YGL173C, strain kem1, stronger effect = lower value) was 0.949 (inactive) and the normalized growth (locus YGL227W, strain vid30, stronger effect = lower value) was 0.975 (inactive). The normalized growth (locus YGL240W, strain doc1, stronger effect = lower value) was 0.956 (inactive), the normalized growth (locus YGL248W, strain PDE1, stronger effect = lower value) was 0.97 (inactive) and the normalized growth (locus YGL253W, strain hxk2, stronger effect = lower value) was 0.944 (inactive). The normalized growth (locus YGR135W, strain pre9, stronger effect = lower value) was 0.903 (inactive), the normalized growth (locus YGR252W, strain gcn5, stronger effect = lower value) was 0.606 (active) and the normalized growth (locus YHR013C, strain ard1, stronger effect = lower value) was 0.993 (inactive). The normalized growth (locus YHR027C, strain rpn1, stronger effect = lower value) was 0.96 (inactive), the normalized growth (locus YHR030C, strain SLT2, stronger effect = lower value) was 0.997 (inactive) and 0.788 (active) and the normalized growth (locus YHR079C, strain IRE1 (second series), stronger effect = lower value) was 0.941 (inactive). For the same molecule, the normalized growth (locus YHR079C, strain IRE1, stronger effect = lower value) was 0.703 (active), the normalized growth (locus YHR094C, strain hxt1, stronger effect = lower value) was 0.955 (inactive) and the normalized growth (locus YHR129C, strain ARP1, stronger effect = lower value) was 0.984 (inactive). For the same molecule, the normalized growth (locus YHR142W, strain chs7, stronger effect = lower value) was 0.96 (inactive), the normalized growth (locus YHR200W, strain rpn10, stronger effect = lower value) was 0.961 (inactive) and the normalized growth (locus YIL066C, strain RNR3, stronger effect = lower value) was 0.963 (inactive). The normalized growth (locus YIL073C, strain SPO22, stronger effect = lower value) was 0.978 (inactive), the normalized growth (locus YIL125W, strain kgd1, stronger effect = lower value) was 0.78 (active) and the normalized growth (locus YIR030C, strain dcg1, stronger effect = lower value) was 0.961 (inactive). The normalized growth (locus YJL092W, strain hpr5, stronger effect = lower value) was 0.983 (inactive), the normalized growth (locus YJL095W, strain BCK1 (second series), stronger effect = lower value) was 0.985 (inactive) and the normalized growth (locus YJL095W, strain BCK1, stronger effect = lower value) was 0.98 (inactive) and 0.786 (active). For the same molecule, the normalized growth (locus YJL115W, strain asf1, stronger effect = lower value) was 0.983 (inactive), the normalized growth (locus YJL129C, strain trk1, stronger effect = lower value) was 0.911 (inactive) and the normalized growth (locus YJL134W, strain LCB3, stronger effect = lower value) was 0.996 (inactive). The normalized growth (locus YJL154C, strain vps35, stronger effect = lower value) was 0.99 (inactive), the normalized growth (locus YJL164C, strain tpk1, stronger effect = lower value) was 0.97 (inactive) and the normalized growth (locus YJL166W, strain qcr8, stronger effect = lower value) was 0.981 (inactive). The normalized growth (locus YJL168C, strain set2, stronger effect = lower value) was 0.968 (inactive), the normalized growth (locus YJL187C, strain SWE1 (second series), stronger effect = lower value) was 0.955 (inactive) and the normalized growth (locus YJR043C, strain POL32, stronger effect = lower value) was 0.916 (inactive). The normalized growth (locus YJR066W, strain TOR1, stronger effect = lower value) was 0.747 (active) and the normalized growth (locus YKL009W, strain mrt4, stronger effect = lower value) was 0.954 (inactive).
